# Assay outcomes (PubChem)
# Most compounds without a hit are left out; they make up all but 18% or so of the library.
# IL1B secr inh: inflammasome signaling inhibition, IL-1 beta readout; THP-1 LPS/ATP IL-1B secretion, AlphaLISA, 16 h; hits give low values; activity change, % at 57.5 µM; hit rate 4.7% among 360,000; AID 743279; in the data active = activity change below about -50%; inconclusive = mostly about -30% to -49%
#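 THP-1 cells pretreated 1 hr with compounds (up to 57.5 uM final), then stimulated with LPS (250 ng/mL final) plus ATP (1.25 mM final); secreted IL-1B measured by AlphaLISA after 16 hr, decreased signal indicating inhibition.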
# TDP1 cell noCPT: qHTS for Inhibitors of human tyrosyl-DNA phosphodiesterase 1 (TDP1): qHTS in cells in absence of CPT; hit rate 15% among 420,000; Potency, µM (titrated, usually from 46.2 µM), for inactives: top-dose activity change, negative = growth inhibition, usual class: inhibitors; DT40 Tdp1-/- hTDP1 cells, no CPT, ATP luminescence, 48 h; note: potency is the fitted concentration of half-maximal effect; nearly all actives have a fitted effect of over 55% in size
#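 A cellular qHTS used chicken DT40 cells lacking endogenous Tdp1 but carrying stably transfected human TDP1. Compounds were applied without camptothecin, and cell growth kinetics were judged by ATP-dependent luminescence after ≥48 hr.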
# RORgamma inh: ROR gamma (mouse) transcription inhibition. hit rate 5.4% among 310,000. Drosophila S2 Gal4-RORgamma UAS-luciferase reporter, 20 h. P51450. Potency, µM (titrated, usually from 53.6 µM), inactives show at the highest dose activity change, negative = inhibition, actives largely listed as inhibitors; note: potency is the fitted concentration of half-maximal effect; nearly all actives have a fitted effect of over 60% in size
# Target sequence (P51450 whole entry, looked up, the tested form may be a part): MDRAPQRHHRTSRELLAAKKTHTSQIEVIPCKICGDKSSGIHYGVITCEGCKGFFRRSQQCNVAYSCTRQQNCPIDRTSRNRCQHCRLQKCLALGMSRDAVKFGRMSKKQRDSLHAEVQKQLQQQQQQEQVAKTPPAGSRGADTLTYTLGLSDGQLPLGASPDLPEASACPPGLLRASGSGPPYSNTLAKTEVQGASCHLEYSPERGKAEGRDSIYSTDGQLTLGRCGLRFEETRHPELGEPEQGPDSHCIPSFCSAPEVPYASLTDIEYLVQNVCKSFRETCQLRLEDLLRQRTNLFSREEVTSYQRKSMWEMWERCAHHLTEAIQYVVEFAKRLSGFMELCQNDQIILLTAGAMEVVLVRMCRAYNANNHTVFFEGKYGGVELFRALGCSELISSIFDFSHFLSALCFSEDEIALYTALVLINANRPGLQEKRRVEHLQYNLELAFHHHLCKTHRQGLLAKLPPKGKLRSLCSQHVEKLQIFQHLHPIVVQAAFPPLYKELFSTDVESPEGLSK
#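 Schneider cells (Drosophila), stable Gal4 DBD–ROR gamma + UAS-luc; 1 hr cmpd preincubation; Cu2+ induction 700 uM final; 20 hr ambient; luminescence.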
# VP16 counter: counter-screen for ROR gamma inhibitors: Gal4-VP16 reporter; Potency, µM (top dose mostly 53.6 µM), inactives show at the top dose activity, negative = inhibition, actives largely listed as inhibitors; hit rate 3.5% among 310,000; Drosophila S2 Gal4-VP16 UAS-luciferase, luminescence, 20 h; AID 2546;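 note: Gal4-VP16 expression switched on by copper sulfate through the metallothionein promoter; potency is the fitted concentration of half-maximal effect; nearly all actives have a fitted effect of over 50% in size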
# TDP1 cell CPT: DT40-hTDP1 cell growth loss with CPT; Potency, µM (series often up to 46.2 µM), inactives show at the top dose activity change, negative = growth inhibition, actives largely listed as inhibitors; hit rate 12% among 420,000; chicken DT40 Tdp1-/-;hTDP1 cells + 20 nM CPT, ATP luminescence, 48 h; note: potency is the fitted concentration of half-maximal effect; nearly all actives have a fitted effect of over 55% in size
#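 Chicken DT40 Tdp1-/- cells complemented with human TDP1, 400 cells/well, exposed to compounds plus 20 nM camptothecin for at least 48 h at 37 C; viability read as ATP content by CellTiter-Glo luminescence.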
# LDHA inh: LDHA (human) enzyme inhibition; purified LDHA, NADH/diaphorase-resazurin fluorescence; hits give low values; activity change, % (values are at about 110 or 230 µM); hit rate 0.15% among 480,000; AID 1347041; in the data active = activity change below about -30%; inconclusive = mostly about -25% to -30%;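 note: plate controls were DMSO wells for no effect and wells without enzyme for full effect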
#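 Enzyme activity of human lactate dehydrogenase 5 (2 nM; 0.06 mM NADH, 0.2 mM pyruvate, 5 min, RT) is measured via a resazurin/diaphorase fluorescence readout of residual NADH.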
# Numbers without * were called inactive; ? = inconclusive; . = no result given. Unless noted, calls come from the whole dose curve; as a rule, active = well fitted curve in the direction sought with a large enough effect; inconclusive = small, poorly fitted or top-dose-only effect, or another doubt; inactive = no such curve, though single readings can be large; an effect the other way counts as inactive or inconclusive. Unless noted, % is set by controls: 0 for no effect and ±100 for the full control effect.
SMILES,IL1B secr inh,TDP1 cell noCPT,RORgamma inh,VP16 counter,TDP1 cell CPT,LDHA inh
Cn1c(=O)[nH]c(=O)c2c1nc(NCCc1ccccc1)n2Cc1cccc2ccccc12,.,.,.,.,.,7
Cc1cc(-c2c(C)[nH]n(-c3ccccc3)c2=O)n(-c2ccccc2)n1,6,1%,-37%,-8%,-22%,-10
CCOC(=O)C1(CCOc2ccccc2)CCN(Cc2ccc(O)c(Cl)c2)CC1,-24,13µM*,?,-20%,16µM*,1
O=C(C1CC1)N1CCN(c2nc3c(F)cc(F)cc3s2)CC1,.,15µM*,.,.,?,-4
CCCCCn1c(=O)[nH]c2cc(C(=O)N3CCN(c4ccc(F)cc4)CC3)ccc2c1=O,7,8.2µM*,.,.,?,-7
O=C(c1ccccc1)C1CCN(C(=O)/C=C/c2cccc(C(F)(F)F)c2)CC1,.,.,.,.,.,8
Cc1ccc(C)c(NC(=O)c2ccc3c(=O)n(-c4ccccc4)c(=O)[nH]c3c2)c1,.,.,.,.,.,-1
Cc1cccc(NC(=O)Nc2nnc(N3CCCCC3C)s2)c1C (stereo not given),11,?,3%,0%,6%,-7
O=C(N/N=C/c1ccc(OCc2ccccc2)cc1)c1ccco1,24,?,?,-2%,?,-3
CC(C)(C)OC(=O)N1CCN(C(C(=O)O)c2c[nH]c3ccc(OCC#N)cc23)CC1 (stereo not given),.,.,.,.,.,-3
CC1CCN(CCCCOc2cccc(C(C)C)c2)CC1,-20,?,-24%,1%,16µM*,-7
CC(C)n1c(SCC(=O)Nc2ccccc2N2CCOCC2)nc2c1c(=O)n(C)c(=O)n2C,15,?,21%,-15%,-8%,-6
COc1ccc(C(=O)Nc2oc3ccccc3c(=O)c2-c2ccc(Cl)cc2)cc1,.,.,.,.,.,13
CCn1nc2cc(C(=O)NCC34CC5CC(CC(C5)C3)C4)ccc2c1OC,0,?,7.1µM*,?,?,0
CCc1ccccc1OCC(=O)Nc1cccc(S(=O)(=O)N2CCCC2)c1,-3,16µM*,.,.,?,1
CC(NC(=S)NC(=O)c1ccccc1)c1ccccc1 (stereo not given),-23,-24%,.,.,0%,-3
O=C(C[N+]1(CC#Cc2ccccc2)CCOCC1)c1ccc(Cl)cc1,-11,?,24%,28%,?,5
CCc1cccc(C)c1NC(=O)COC(=O)c1ccc(C2Nc3ccccc3S(=O)(=O)N2)cc1 (stereo not given),.,.,.,.,.,1
O=C(c1ccco1)N1CCN(c2ncnc3c2[nH]c2ccc(Br)cc23)CC1,?,23µM*,-5%,?,?,-7
Cc1cc(C(=O)N/N=C2\CCCc3ccccc32)c(C)o1,0,-12%,-11%,14%,-9%,6
Clc1ccc(OCc2nc3ccccc3[nH]2)cc1,-51*,?,?,-3%,4%,-8
CCN(CC)S(=O)(=O)c1ccc2nc(NC(=O)c3cccs3)sc2c1,23,?,-39%,-3%,?,-1
NCCOB(c1ccccc1)c1ccccc1,.,16µM*,?,?,?,.
Fc1ccc(CSC2=NCCN2)c(Br)c1,.,.,.,.,.,1
Cc1c(C(=O)NCc2cccc([N+](=O)[O-])c2)sc(=O)n1Cc1ccc(F)cc1,?,?,.,.,16µM*,3
COc1ccc(NC(=O)CN2CCN(CC(=O)Nc3ccccc3F)CC2)c(OC)c1,-12,?,?,?,23µM*,3
CCn1nc(C(=O)OCc2nc(-c3cccc(OC)c3)no2)c2ccccc2c1=O,.,.,.,.,.,2
CCOc1ccc(-n2c(=O)c3c(C)c(C)sc3n(CC(=O)N(CC)Cc3ccccc3)c2=O)cc1,.,12µM*,.,.,18µM*,0
CC1=CC(=O)C(C(C)C)=C/C1=N\OC(=O)c1cccc2nc(C)oc12,1,21µM*,-22%,-5%,?,9
Cc1cccc(CNC(=O)c2sc(=O)n(Cc3c(C)cccc3C)c2C)c1,-17,23µM*,.,.,?,-1
